Experimental data from PubChem BioAssay AID1159580 (chemical genetic matrix, 2015).
Hit rate of the full screen: of about 5,500 compounds, about 2,000 (36%) were called active. Inconclusive results (about 18%) are left out. No stated cut-off is given here; in the data, active means normalized growth mostly below about 0.91 (no sharp cut-off); inconclusive means no clear call, values can overlap the other calls; inactive means mostly above about 0.92. Some of the results follow.

Assay: chemical genetic growth profiling, strain panel (AID 1159580);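 further: tested at 20 µM; growth read once vehicle control cultures reached saturation at 30 °C; 1 = growth at the plate median or of vehicle wells; lower values mean less growth of the strain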
Conditions: S. cerevisiae deletion strains, growth OD
[1] = locus YHR030C, strain SLT2, hits give low values

Measured: normalized growth

Cc1onc(-c2ccccc2)c1-c1nc(CSc2ccc(C(F)(F)F)cn2)no1
inactive: locus YAL013W, strain DEP1, hits give low values 1.03 | locus YBR229C, strain ROT2, hits give low values 0.973 | locus YCL061C, strain MRC1, hits give low values 0.991 | locus YDL101C, strain DUN1, hits give low values 0.968 | locus YDR150W, strain NUM1, hits give low values 1.02 | locus YEL061C, strain CIN8, hits give low values 0.975 | locus YGR078C, strain PAC10, hits give low values 1 | [1] 0.818 | locus YHR087W, strain rtc3, hits give low values 0.984 | locus YJL187C, strain SWE1, hits give low values 0.977 | locus YJR043C, strain POL32, hits give low values 0.957 | locus YJR075W, strain HOC1, hits give low values 0.995 | locus YLR039C, strain RIC1, hits give low values 0.947 | locus YLR058C, strain SHM2 (second series), hits give low values 0.957 | locus YLR085C, strain ARP6, hits give low values 1.06 | locus YLR262C, strain YPT6, hits give low values 0.93 | locus YML094W, strain GIM5, hits give low values 1.02 | locus YMR219W, strain ESC1, hits give low values 0.975 | locus YMR263W, strain SAP30, hits give low values 0.971 | locus YMR307W, strain GAS1, hits give low values 1.02 | locus YNL153C, strain GIM3, hits give low values 1.02 | locus YNL298W, strain CLA4 (second series), hits give low values 1.02 | locus YNL322C, strain KRE1, hits give low values 0.964 | locus YNR030W, strain Alg12, hits give low values 1.01 | locus YOL006C, strain TOP1, hits give low values 0.946 | locus YPL055C, strain LGE1, hits give low values 1.06 | locus YPL241C, strain CIN2, hits give low values 0.93 | locus YPR135W, strain CTF4, hits give low values 1.33

Cc1onc(-c2ccccc2)c1C(=O)Sc1ccc(C(F)(F)F)cn1
inactive: locus YAR019C, strain CDC15, hits give low values 0.941 | locus YBL105C, strain PKC1, hits give low values 0.961 | locus YBR135W, strain CKS1, hits give low values 0.965 | locus YBR136W, strain MEC1, hits give low values 0.955 | locus YBR160W, strain CDC28, hits give low values 0.967 | locus YDL017W, strain CDC7, hits give low values 0.967 | locus YDL028C, strain MPS1, hits give low values 0.958 | locus YDL108W, strain KIN28, hits give low values 0.974 | locus YDL132W, strain cdc53, hits give low values 0.951 | locus YDR052C, strain DBF4, hits give low values 0.977 | locus YDR054C, strain cdc34, hits give low values 0.937 | locus YDR226W, strain ADK1, hits give low values 0.963 | locus YFL009W, strain cdc4, hits give low values 0.951 | locus YFL029C, strain CAK1, hits give low values 0.949 | locus YFR003C, strain YPI1, hits give low values 0.971 | locus YFR028C, strain CDC14, hits give low values 0.968 | locus YGR092W, strain DBF2, hits give low values 0.799 | locus YHR079C, strain IRE1, hits give low values 0.712 | locus YIL147C, strain SLN1, hits give low values 0.955 | locus YJR016C, strain ILV3, hits give low values 0.973 | locus YKL048C, strain ELM1, hits give low values 0.933 | locus YKL101W, strain HSL1, hits give low values 0.817 | locus YKL193C, strain SDS22, hits give low values 0.952 | locus YLR133W, strain CKI1, hits give low values 0.749 | locus YMR001C, strain CDC5, hits give low values 0.952 | locus YMR205C, strain PFK2 (second series), hits give low values 0.882 | locus YMR277W, strain FCP1, hits give low values 0.943 | locus YNL006W, strain LST8, hits give low values 0.979 | locus YNL020C, strain ARK1, hits give low values 0.874 | locus YNL161W, strain CBK1, hits give low values 0.951 | locus YNL207W, strain RIO2, hits give low values 0.961 | locus YNL222W, strain SSU72, hits give low values 0.918 | locus YNL307C, strain MCK1 (second series), hits give low values 0.683 | locus YOL078W, strain AVO1, hits give low values 0.948 | locus YOR061W, strain CKA2, hits give low values 0.765 | locus YOR231W, strain MKK1, hits give low values 0.732 | locus YOR329C, strain SCD5, hits give low values 0.96 | locus YPL153C, strain RAD53, hits give low values 0.661 | locus YPL209C, strain IPL1, hits give low values 0.961 | locus YPR025C, strain CCL1, hits give low values 0.954 | locus YPR106W, strain ISR1, hits give low values 0.939 | locus YPR111W, strain DBF20, hits give low values 0.946 | strain NNK1, hits give low values 0.963 | strain TSCII, hits give low values 0.937
active: locus YDL214C, strain PRR2, hits give low values 0.217 | locus YDR477W, strain SNF1, hits give low values 0.187 | locus YER123W, strain YCK3, hits give low values 0.465 | locus YER133W, strain GLC7, hits give low values 0.249 | locus YFR019W, strain FAB1, hits give low values 0.739 | locus YGR040W, strain KSS1, hits give low values 0.227 | locus YGR052W, strain FMP48, hits give low values 0.242 | [1] 0.317 | locus YHR082C, strain KSP1, hits give low values 0.256 | locus YHR205W, strain SCH9, hits give low values 0.343 | locus YJL095W, strain BCK1, hits give low values 0.424 | locus YJR066W, strain TOR1 (second series), hits give low values 0.343 | locus YJR066W, strain TOR1, hits give low values 0.283 | locus YKL203C, strain TOR2, hits give low values 0.53 | locus YLR113W, strain HOG1, hits give low values 0.184 | locus YML070W, strain DAK1, hits give low values 0.587 | locus YNL183C, strain NPR1, hits give low values 0.106 | locus YOL136C, strain PFK27, hits give low values 0.583 | locus YOR119C, strain RIO1, hits give low values 0.471 | locus YPL256C, strain CLN2, hits give low values 0.209
